According to the supplement of paper PMC10849652:
The full data set covers some 8,800 targets. This sample favours those with a hit. About 0.5% of all pairs of compound and target were hits.

Experiments:
Assay in all cases: log2 fold change, soluble protein after heating vs DMSO (PISA); higher = thermal stabilisation; K562 lysate, 10 uM; active = over 0.2 and 3.5 SD of the protein, either way, in both replicates (recomputed)
lapatinib = compound: CS(=O)(=O)CCNCc1ccc(-c2ccc3ncnc(Nc4ccc(OCc5cccc(F)c5)c(Cl)c4)c3c2)o1 [lapatinib]
How it was run: (§1)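 Following dounce homogenisation of K562 pellets in PBS pH 7.4 with 1 mM MgCl2, crude extract at 1 mg/mL protein was incubated for 30 min with 10 μM compound. Aliquots were then heated for 3 min over 48°C-58°C and pooled, NP-40 was added to 0.5% at 4°C, and soluble protein was recovered as the supernatant at 21,000xg for 90 min. Channel-sum-equalised TMTpro 16plex LC-MS/MS quantified this protein. Each value, from duplicates, is a log-two fold change in thermal stability relative to solvent controls.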

pictilisib = compound: CS(=O)(=O)N1CCN(Cc2cc3nc(-c4cccc5[nH]ncc45)nc(N4CCOCC4)c3s2)CC1 [pictilisib]
How it was run: as §1

crizotinib = compound: C[C@@H](Oc1cc(-c2cnn(C3CCNCC3)c2)cnc1N)c1c(Cl)ccc(F)c1Cl [crizotinib]
How it was run: as §1

[1] = compound: C[C@H](C1=CC=C(C=C1)C(=O)NC2=C3C=CNC3=NC=C2)N
How it was run: as §1

duvelisib = compound: C[C@H](Nc1ncnc2nc[nH]c12)c1cc2cccc(Cl)c2c(=O)n1-c1ccccc1 [duvelisib]
How it was run: as §1

gandotinib = compound: Cc1cc(Nc2cc(CN3CCOCC3)c3nc(C)c(Cc4ccc(Cl)cc4F)n3n2)n[nH]1 [gandotinib]
How it was run: as §1

tozasertib = compound: Cc1cc(Nc2cc(N3CCN(C)CC3)nc(Sc3ccc(NC(=O)C4CC4)cc3)n2)n[nH]1 [tozasertib]
How it was run: as §1

doramapimod = compound: Cc1ccc(-n2nc(C(C)(C)C)cc2NC(=O)Nc2ccc(OCCN3CCOCC3)c3ccccc23)cc1 [doramapimod]
How it was run: as §1

bafetinib = compound: Cc1ccc(NC(=O)c2ccc(CN3CC[C@H](N(C)C)C3)c(C(F)(F)F)c2)cc1Nc1nccc(-c2cncnc2)n1 [bafetinib]
How it was run: as §1

[2] = compound: Cc1cccc(CC(=O)N2CCc3c2ccc(-c2cn(C)c4ncnc(N)c24)c3F)n1
How it was run: as §1

Measured: log2 fold change

DENND6A (UniProt Q8IWF6)
inactive: lapatinib -0.077 | pictilisib -0.079 | crizotinib 0.028 | [1] -0.013 | duvelisib -0.022 | gandotinib -0.006 | tozasertib -0.038 | doramapimod 0.054 | bafetinib -0.099 | [2] 0.086

CMTM3 (UniProt Q96MX0)
Chain of UniProt Q96MX0 (Q96MX0 whole entry, looked up): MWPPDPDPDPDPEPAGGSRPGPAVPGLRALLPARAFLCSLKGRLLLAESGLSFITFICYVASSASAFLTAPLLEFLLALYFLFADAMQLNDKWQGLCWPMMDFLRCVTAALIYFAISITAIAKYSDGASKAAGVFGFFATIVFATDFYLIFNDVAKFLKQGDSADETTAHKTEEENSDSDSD
inactive: lapatinib -0.027 | pictilisib 0.029 | crizotinib -0.069 | [1] 0.023 | duvelisib -0.052 | gandotinib 0.016 | tozasertib 0.042 | doramapimod 0.025 | bafetinib -0.057 | [2] -0.059

COG5 isoform 2 (UniProt Q9UP83)
Chain of UniProt Q9UP83 (Q9UP83 whole entry, looked up): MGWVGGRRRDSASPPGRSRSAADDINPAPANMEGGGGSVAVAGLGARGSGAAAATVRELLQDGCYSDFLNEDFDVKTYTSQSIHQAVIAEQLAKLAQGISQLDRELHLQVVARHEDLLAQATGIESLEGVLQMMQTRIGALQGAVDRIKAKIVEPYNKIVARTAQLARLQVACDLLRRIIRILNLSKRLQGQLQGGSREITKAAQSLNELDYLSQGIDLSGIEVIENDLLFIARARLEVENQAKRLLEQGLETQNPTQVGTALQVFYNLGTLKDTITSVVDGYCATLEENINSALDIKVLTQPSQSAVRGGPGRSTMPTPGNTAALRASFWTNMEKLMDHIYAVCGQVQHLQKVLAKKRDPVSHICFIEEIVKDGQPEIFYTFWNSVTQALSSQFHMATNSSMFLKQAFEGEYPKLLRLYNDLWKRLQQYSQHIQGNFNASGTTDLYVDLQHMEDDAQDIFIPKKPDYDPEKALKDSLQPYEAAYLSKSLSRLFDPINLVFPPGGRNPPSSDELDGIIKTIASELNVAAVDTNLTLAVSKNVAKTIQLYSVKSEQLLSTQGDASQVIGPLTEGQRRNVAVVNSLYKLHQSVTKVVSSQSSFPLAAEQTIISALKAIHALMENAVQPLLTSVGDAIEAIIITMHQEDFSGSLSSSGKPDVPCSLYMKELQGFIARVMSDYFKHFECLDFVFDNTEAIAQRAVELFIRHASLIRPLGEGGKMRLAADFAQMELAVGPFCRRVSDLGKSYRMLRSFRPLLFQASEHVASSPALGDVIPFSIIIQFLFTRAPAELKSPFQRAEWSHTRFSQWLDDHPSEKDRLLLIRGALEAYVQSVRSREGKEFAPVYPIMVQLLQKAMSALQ
inactive: lapatinib -0.059 | pictilisib -0.03 | crizotinib -0.025 | [1] 0.027 | duvelisib 0.007 | gandotinib -0.071 | tozasertib 0.013 | doramapimod -0.024 | bafetinib -0.034 | [2] 0.062

DICER1 (UniProt Q9UPY3)
inactive: lapatinib -0.02 | pictilisib -0.071 | crizotinib -0.075 | [1] -0.075 | duvelisib -0.05 | gandotinib 0.02 | tozasertib 0.035 | doramapimod 0.039 | bafetinib -0.11 | [2] 0.084

DCP1A (UniProt Q9NPI6)
Chain of UniProt Q9NPI6 (Q9NPI6 whole entry, looked up): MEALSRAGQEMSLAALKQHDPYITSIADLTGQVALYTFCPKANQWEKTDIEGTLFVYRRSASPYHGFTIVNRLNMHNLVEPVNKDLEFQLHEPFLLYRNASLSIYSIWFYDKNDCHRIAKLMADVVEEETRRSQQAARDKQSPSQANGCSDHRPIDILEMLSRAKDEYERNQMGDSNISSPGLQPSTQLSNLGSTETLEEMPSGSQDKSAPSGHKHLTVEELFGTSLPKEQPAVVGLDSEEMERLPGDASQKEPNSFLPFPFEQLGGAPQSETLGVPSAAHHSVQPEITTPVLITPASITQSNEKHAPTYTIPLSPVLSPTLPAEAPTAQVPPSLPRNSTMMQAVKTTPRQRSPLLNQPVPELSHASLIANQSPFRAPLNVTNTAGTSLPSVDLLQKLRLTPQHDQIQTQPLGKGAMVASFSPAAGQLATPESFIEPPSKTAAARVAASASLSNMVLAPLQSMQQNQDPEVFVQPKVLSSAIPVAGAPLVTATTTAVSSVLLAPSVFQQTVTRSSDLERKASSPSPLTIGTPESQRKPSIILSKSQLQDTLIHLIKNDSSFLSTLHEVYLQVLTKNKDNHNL
inactive: lapatinib -0.015 | pictilisib -0.015 | crizotinib -0.042 | [1] -0.008 | duvelisib 0.023 | gandotinib 0.003 | tozasertib -0.03 | doramapimod -0.031 | bafetinib 0.043 | [2] 0.089

CMBL (UniProt Q96DG6)
Chain of UniProt Q96DG6 (Q96DG6 whole entry, looked up): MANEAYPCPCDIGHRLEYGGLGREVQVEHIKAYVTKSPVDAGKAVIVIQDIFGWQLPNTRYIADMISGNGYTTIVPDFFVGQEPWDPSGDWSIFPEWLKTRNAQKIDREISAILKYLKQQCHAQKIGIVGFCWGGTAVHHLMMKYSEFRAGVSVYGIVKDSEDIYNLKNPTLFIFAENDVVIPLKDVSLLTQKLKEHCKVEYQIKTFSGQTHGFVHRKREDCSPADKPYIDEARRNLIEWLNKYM
inactive: lapatinib -0.024 | pictilisib 0.076 | crizotinib 0.065 | [1] -0.162 | duvelisib 0.031 | gandotinib 0.127 | tozasertib 0.016 | doramapimod -0.021 | bafetinib -0.028 | [2] -0.001

CHEK1 (UniProt O14757)
Chain of UniProt O14757 (O14757 whole entry, looked up): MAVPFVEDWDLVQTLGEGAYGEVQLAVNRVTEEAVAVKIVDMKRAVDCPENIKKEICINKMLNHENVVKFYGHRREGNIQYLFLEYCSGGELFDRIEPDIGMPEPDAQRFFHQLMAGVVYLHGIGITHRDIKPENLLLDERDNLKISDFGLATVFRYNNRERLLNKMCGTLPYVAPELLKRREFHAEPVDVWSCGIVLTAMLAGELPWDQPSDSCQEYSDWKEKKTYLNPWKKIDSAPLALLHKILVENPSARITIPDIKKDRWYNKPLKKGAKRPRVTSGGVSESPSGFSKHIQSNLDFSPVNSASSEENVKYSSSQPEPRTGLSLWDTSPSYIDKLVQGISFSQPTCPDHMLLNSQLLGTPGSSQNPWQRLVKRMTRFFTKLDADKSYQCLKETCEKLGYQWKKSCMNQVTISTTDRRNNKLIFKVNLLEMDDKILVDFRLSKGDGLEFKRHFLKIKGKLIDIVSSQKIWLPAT
inactive: lapatinib -0.008 | pictilisib -0.003 | crizotinib -0.021 | [1] 0.174 | duvelisib -0.009 | gandotinib -0.014 | tozasertib 0.017 | doramapimod 0.04 | bafetinib -0.025 | [2] 0.015

CTNND1 isoform 3 (UniProt O60716)
inactive: lapatinib -0.019 | pictilisib -0.047 | crizotinib -0.039 | [1] -0.006 | duvelisib 0.008 | gandotinib -0.001 | tozasertib 0.002 | doramapimod 0.007 | bafetinib -0.025 | [2] 0.04

COG7 (UniProt P83436)
Chain of UniProt P83436 (P83436 whole entry, looked up): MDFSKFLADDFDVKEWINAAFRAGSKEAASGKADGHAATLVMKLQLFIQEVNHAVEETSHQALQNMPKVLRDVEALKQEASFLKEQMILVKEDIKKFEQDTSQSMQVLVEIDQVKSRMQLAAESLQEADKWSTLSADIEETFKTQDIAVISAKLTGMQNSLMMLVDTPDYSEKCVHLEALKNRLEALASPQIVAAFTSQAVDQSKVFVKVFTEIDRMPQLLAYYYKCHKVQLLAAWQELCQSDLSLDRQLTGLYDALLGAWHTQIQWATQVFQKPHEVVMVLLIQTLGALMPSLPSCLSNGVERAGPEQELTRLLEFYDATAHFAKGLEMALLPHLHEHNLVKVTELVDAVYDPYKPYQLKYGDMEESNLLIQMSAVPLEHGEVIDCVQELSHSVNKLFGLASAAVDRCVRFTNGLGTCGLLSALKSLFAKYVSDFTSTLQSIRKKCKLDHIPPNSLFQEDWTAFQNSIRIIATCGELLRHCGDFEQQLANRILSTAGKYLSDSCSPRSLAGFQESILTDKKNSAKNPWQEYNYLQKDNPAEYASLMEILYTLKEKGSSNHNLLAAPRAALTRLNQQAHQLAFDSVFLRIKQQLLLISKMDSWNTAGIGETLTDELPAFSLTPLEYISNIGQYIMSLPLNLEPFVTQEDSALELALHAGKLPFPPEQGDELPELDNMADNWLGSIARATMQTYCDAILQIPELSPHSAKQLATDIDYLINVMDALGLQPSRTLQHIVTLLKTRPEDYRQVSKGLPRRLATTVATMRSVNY
inactive: lapatinib -0.014 | pictilisib -0.008 | crizotinib -0.025 | [1] -0.068 | duvelisib -0.01 | gandotinib -0.059 | tozasertib -0.028 | doramapimod 0.028 | bafetinib -0.044 | [2] 0.058

CHORDC1 (UniProt Q9UHD1)
inactive: lapatinib -0.001 | pictilisib 0.009 | crizotinib 0.022 | [1] 0.18 | duvelisib 0.006 | gandotinib -0.011 | tozasertib 0.022 | doramapimod -0.028 | bafetinib 0.022 | [2] -0.031

CNOT2 (UniProt Q9NZN8)
Chain of UniProt Q9NZN8 (Q9NZN8 whole entry, looked up): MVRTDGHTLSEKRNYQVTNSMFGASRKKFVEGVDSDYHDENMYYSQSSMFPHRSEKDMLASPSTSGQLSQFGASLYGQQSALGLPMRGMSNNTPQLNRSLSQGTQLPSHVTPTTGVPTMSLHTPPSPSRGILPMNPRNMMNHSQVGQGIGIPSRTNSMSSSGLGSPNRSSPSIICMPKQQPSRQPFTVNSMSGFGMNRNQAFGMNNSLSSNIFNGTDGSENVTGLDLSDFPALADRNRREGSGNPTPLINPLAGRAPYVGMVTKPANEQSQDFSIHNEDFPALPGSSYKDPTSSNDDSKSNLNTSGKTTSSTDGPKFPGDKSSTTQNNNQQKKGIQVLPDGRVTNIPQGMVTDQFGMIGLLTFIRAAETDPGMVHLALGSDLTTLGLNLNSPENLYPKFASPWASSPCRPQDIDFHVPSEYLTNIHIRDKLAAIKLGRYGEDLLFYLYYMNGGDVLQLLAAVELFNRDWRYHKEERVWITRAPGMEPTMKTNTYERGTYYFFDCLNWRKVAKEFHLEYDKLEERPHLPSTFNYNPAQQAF
inactive: lapatinib -0.027 | pictilisib -0.014 | crizotinib -0.023 | [1] 0.111 | duvelisib -0.008 | gandotinib -0.093 | tozasertib 0.001 | doramapimod -0.01 | bafetinib 0.024 | [2] -0.005

COPZ1 isoform 4 (UniProt P61923)
Chain of UniProt P61923 (P61923 whole entry, looked up): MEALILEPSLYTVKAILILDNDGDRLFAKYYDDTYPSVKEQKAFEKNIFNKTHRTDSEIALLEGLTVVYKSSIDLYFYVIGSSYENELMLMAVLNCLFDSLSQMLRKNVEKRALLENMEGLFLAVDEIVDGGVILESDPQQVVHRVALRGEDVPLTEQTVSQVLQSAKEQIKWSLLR
inactive: lapatinib 0.161 | pictilisib 0.062 | crizotinib 0.09 | [1] 0.083 | duvelisib -0.022 | gandotinib -0.066 | tozasertib 0.028 | doramapimod -0.044 | bafetinib -0.048 | [2] -0.088

CSNK2A1, A0A2R8Y4D6
inactive: lapatinib -0.132

CYCS (UniProt P99999)
inactive: lapatinib 0.015 | pictilisib -0.033 | crizotinib 0.036 | [1] -0.054 | duvelisib -0.039 | gandotinib 0.056 | tozasertib -0.004 | doramapimod -0.029 | bafetinib 0.06 | [2] -0.006

CSNK1D (UniProt P48730)
Chain of UniProt P48730 (P48730 whole entry, looked up): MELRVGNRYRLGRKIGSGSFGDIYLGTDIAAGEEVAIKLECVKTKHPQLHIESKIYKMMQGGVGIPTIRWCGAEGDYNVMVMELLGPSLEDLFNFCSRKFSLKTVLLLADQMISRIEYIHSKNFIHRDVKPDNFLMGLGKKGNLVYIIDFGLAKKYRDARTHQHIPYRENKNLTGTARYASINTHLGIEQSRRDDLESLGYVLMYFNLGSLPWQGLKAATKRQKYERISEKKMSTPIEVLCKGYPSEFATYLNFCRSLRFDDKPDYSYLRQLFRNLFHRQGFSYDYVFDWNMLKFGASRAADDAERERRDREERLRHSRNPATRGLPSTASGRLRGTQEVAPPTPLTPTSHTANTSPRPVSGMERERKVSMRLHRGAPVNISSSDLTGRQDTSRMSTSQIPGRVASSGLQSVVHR
inactive: lapatinib -0.098 | pictilisib 0.066 | crizotinib 0.052 | [1] -0.153 | duvelisib 0.007 | gandotinib 0.059 | tozasertib 0.008 | doramapimod -0.011 | bafetinib -0.01 | [2] -0.177

DEF6 (UniProt Q9H4E7)
Chain of UniProt Q9H4E7 (Q9H4E7 whole entry, looked up): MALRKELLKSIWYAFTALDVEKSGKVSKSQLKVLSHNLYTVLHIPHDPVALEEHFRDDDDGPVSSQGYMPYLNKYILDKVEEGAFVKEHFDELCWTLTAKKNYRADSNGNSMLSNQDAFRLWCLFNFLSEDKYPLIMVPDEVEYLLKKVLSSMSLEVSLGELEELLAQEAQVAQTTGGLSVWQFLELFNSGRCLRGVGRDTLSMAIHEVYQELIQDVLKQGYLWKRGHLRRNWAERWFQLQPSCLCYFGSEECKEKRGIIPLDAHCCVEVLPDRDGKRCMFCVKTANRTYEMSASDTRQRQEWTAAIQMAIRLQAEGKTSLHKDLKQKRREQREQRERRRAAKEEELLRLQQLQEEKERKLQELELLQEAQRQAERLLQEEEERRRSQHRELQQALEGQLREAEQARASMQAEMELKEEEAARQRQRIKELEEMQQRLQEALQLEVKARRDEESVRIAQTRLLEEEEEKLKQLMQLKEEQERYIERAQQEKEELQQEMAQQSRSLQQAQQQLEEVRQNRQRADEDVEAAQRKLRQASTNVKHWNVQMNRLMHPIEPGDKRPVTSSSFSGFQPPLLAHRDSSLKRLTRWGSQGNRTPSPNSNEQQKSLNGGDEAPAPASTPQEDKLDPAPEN
inactive: lapatinib -0.021 | pictilisib 0.057 | crizotinib -0.095 | [1] -0.049 | duvelisib 0.013 | gandotinib 0.032 | tozasertib 0.009 | doramapimod 0 | bafetinib 0.151 | [2] 0.188
